This passage reports composite z-score and z-score results from PubChem BioAssay.

Active and inactive are the calls of the source. Unless noted, no rule for the calls is given here.

Test [1] has as its system Wnt5a (protein binding on small-molecule microarray). In words: small molecules binding Wnt5a protein – biophysical, small-molecule microarray, 635/667 nm fluorescence, primary screen (AID 1142).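 Also: fluorescence read at 667 nm with signal to noise per printed feature.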 The following applies: 635 nm fluorescence, higher = more signal.
Test [2] can be described thus: ATP-based viability of Huh7 replicon cells – cell-based, CellTiter-Glo luminescence, basal, 48 h, cytotoxicity control for HCV replication inhibitor project, primary screen (AID 1143).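 Also: Huh7 hepatoma cells carrying a hepatitis C replication reporter with no stimulus; test concentration not given here.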 The following applies: higher = more signal, called active from +8 up or from −8 down.
Test [3] can be described thus: Pseudomonas biofilm growth suppression – PAO1 strain, BacTiter-Glo luminescence, LB-PBS, primary screen (AID 1144). The note with it: P. aeruginosa PAO1 biofilm, 12 h, higher = more signal.
Test [4] is described as follows: basal CRE-LacZ reporter activity in PC12 – cell-based, unstimulated, primary screen (AID 1145). The following applies: no forskolin, luminescence, 4.5 h, higher = more signal, called active from +8 up or from −8 down.
Test [5] in a line: forskolin-driven CRE-LacZ activity in PC12 – cell-based, CRE-LacZ reporter, forskolin-stimulated, primary screen (AID 1146).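 Also: PC12 cells with 6xCRE LacZ reporter stimulated by forskolin 10 µM; beta-galactosidase reporter signal reflecting CREB driven transcription.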 The note with it: luminescence, 4.5 h, higher = more signal, called active from +8 up or from −8 down.
The target of test [6] is Streptavidin (Streptomyces avidinii) (UniProt P22629). In words: compounds binding control protein streptavidin – biophysical, small-molecule microarray, 635/667 nm fluorescence, artefact control for SMM compound annotation, primary screen (AID 1147).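 Also: signal reflects streptavidin binding to arrayed compounds as a control protein.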 The following applies: higher = more signal.
A short description of test [7]: probe aInhba binding on compound microarray – biochemical, small-molecule microarray, 635/667 nm fluorescence, primary screen (AID 1148).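 Also: score merges 667nm spot fluorescence with signal-to-noise for antibody binding to printed compounds.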 The note with it: higher = more signal.
The target of test [8] is Torsin-1A (Homo sapiens) (UniProt O14656). In words: TOR1A wild-type binding on microarray – cell lysate, small-molecule microarray, lysate, 635/667 nm, primary screen (AID 1149). The following applies: COS7 hTOR1A-WT lysate, 635 nm fluorescence, higher = more signal.
The target is the same in test [9]. Description: torsin A mutant lysate binding on microarrays – cell lysate, small-molecule microarray, COS7 lysate, 635/667 nm fluorescence, primary screen (AID 1150).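 Also: score pools 667 nm emission and signal to noise measuring lysate protein binding.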 The note with it: COS7 hTOR1A mutant lysate, 635 nm fluorescence, higher = more signal.
Test [10] deals with Sonic hedgehog protein (Shh). In words: Sonic hedgehog microarray binding compounds – biochemical, small-molecule microarray, 635/667 nm fluorescence, primary screen (AID 1151).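 Also: Shh protein binding to compounds spotted on small-molecule microarray slides; score combines spot fluorescence intensity with signal-to-noise across triplicate slides.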 The following applies: 635 nm fluorescence, higher = more signal.
A short description of test [11]: optical density shifts of acrAB sulA E. coli – strain DRC41, OD650, 48 h, E. coli filamentation inducer project, primary screen (AID 1152).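 Also: E. coli MC1000 strain DRC41 lacking acrAB efflux pump and sulA.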 The note with it: higher = more signal, called active from +8 up or from −8 down.
A short description of test [12]: probe aLefty1 binding on compound microarray – biochemical, small-molecule microarray, 635/667 nm fluorescence, primary screen (AID 1153).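 Also: score merges spot fluorescence with signal-to-noise ratio from the scanned slide images.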 The note with it: higher = more signal.
Test [13] is described as follows: plasmodial surface anion channel blockers, osmotic lysis – cell-based, P. falciparum Indochina, OD700, 1 h, primary screen (AID 1154). The note with it: P. falciparum Indochina infected RBC osmotic lysis, higher = more signal, called active from +8 up or from −8 down.
Test [14] is described as follows: plasmodial surface anion channel blockers, osmotic lysis – cell-based, P. falciparum Indochina, OD700, 2 h, primary screen (AID 1155).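 Also: lysis reports solute entry through the parasite surface anion channel PSAC.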 The following applies: P. falciparum Indochina infected erythrocytes, higher = more signal, called active from +8 up or from −8 down.
The nature of test [15]: changes in parasitized red cell lysis, either direction – P. falciparum Indochina, OD700, 3 h, PSAC antagonist project, primary screen (AID 1156). The note with it: P. falciparum-infected erythrocytes, osmotic lysis, higher = more signal, called active from +8 up or from −8 down.
Test [16] in a line: plasmodial surface anion channel blockers, osmotic lysis – cell-based, P. falciparum Indochina, OD700, 18 h, primary screen (AID 1157). The following applies: P. falciparum Indochina infected erythrocytes, osmotic lysis OD700, 18 h; higher = more signal, called active from +8 up or from −8 down.
The nature of test [17]: S6 kinase pathway phospho-S6 level changes – cell-based, A549, cytoblot, luminescence, serum-stimulated, primary screen (AID 1158).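 Also: serum-stimulated A549 lung adenocarcinoma cells; signal is phosphorylated S6 detected by cytoblot immunostaining with HRP secondary.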 The following applies: 5 h, higher = more signal.
Test [18] has as its target NADPH oxidase 2 (Homo sapiens) (UniProt P04839). Description: compounds shifting NOX2 Amplex Red fluorescence – cell-based, HEK293-NOX2, PMA-stimulated, NOX inhibitor project, primary screen (AID 1159). Also: test concentration not given here. The following applies: 45 min, higher = more signal, called active from +8 up or from −8 down.
The target in test [19] is NADPH oxidase 4 (Homo sapiens) (UniProt Q9NPH5). In words: compounds shifting NOX4 Amplex Red fluorescence – cell-based, HEK293-NOX4, tetracycline-induced, NOX inhibitor project, primary screen (AID 1160). The following applies: HEK293-NOX4, Amplex Red H2O2 fluorescence, 45 min; higher = more signal, called active from +8 up or from −8 down.
The target in test [20] is NADPH oxidase 5 (Homo sapiens) (UniProt Q96PH1). In words: compounds shifting NOX5 Amplex Red fluorescence – cell-based, HEK293-NOX5, NOX inhibitor project, primary screen (AID 1161). The following applies: HEK293-NOX5, ionomycin, 45 min, higher = more signal.
Chain of NADPH oxidase 5 (Homo sapiens) (Q96PH1 whole entry, looked up): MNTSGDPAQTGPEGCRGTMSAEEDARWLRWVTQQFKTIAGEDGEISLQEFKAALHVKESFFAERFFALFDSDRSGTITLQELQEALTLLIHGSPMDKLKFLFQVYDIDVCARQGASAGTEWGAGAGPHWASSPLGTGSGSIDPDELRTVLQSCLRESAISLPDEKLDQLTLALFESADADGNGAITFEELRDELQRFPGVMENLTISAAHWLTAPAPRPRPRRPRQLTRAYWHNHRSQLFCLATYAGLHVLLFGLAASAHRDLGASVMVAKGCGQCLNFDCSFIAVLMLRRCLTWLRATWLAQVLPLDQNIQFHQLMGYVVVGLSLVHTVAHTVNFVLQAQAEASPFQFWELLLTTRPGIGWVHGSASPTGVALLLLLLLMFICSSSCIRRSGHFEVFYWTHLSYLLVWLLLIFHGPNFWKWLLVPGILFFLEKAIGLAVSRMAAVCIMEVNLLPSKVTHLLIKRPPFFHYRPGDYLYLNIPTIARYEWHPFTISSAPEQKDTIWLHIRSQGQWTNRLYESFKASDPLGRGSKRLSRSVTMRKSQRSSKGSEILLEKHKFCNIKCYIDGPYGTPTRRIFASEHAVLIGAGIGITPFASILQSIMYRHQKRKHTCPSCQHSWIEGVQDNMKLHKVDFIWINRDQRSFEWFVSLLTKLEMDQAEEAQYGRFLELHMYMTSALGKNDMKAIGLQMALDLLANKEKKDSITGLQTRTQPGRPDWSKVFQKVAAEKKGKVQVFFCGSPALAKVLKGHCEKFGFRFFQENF

Chain of NADPH oxidase 2 (Homo sapiens) (P04839 whole entry, looked up): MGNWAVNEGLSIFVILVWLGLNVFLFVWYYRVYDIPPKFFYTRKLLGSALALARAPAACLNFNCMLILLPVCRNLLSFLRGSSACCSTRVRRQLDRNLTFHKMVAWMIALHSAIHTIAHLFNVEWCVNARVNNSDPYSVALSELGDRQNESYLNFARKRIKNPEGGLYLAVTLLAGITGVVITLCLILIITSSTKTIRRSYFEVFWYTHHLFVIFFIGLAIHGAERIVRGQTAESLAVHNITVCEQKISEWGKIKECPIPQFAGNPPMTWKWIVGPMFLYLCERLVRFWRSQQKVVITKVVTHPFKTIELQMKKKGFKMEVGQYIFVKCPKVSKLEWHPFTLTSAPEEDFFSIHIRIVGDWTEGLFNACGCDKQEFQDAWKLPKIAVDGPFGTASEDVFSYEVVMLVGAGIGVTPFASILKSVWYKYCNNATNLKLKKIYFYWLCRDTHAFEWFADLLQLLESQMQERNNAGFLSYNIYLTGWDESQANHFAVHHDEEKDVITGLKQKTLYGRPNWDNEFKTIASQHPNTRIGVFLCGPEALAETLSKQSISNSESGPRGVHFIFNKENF
Chain of NADPH oxidase 4 (Homo sapiens) (Q9NPH5 whole entry, looked up): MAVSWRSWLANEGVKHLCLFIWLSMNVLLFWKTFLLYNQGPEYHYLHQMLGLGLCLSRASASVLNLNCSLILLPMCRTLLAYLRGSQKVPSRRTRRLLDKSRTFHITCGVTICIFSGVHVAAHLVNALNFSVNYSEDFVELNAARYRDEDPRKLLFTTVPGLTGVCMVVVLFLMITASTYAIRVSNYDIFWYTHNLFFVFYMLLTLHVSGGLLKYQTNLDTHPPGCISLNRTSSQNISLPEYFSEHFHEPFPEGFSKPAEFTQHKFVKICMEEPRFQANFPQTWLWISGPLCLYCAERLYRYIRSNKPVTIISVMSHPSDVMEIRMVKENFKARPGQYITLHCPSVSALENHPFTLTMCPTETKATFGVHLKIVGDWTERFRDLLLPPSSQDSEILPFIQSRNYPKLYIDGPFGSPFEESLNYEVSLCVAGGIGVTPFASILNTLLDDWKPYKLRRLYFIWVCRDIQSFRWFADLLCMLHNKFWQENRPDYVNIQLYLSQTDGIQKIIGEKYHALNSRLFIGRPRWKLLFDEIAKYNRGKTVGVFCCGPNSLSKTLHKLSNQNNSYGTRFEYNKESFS
Chain of Streptavidin (Streptomyces avidinii) (P22629 whole entry, looked up): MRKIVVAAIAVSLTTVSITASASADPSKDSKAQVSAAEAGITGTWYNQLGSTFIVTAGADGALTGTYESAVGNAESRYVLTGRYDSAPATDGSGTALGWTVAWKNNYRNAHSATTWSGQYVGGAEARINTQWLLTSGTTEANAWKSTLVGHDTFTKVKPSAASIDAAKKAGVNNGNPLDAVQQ
Chain of Torsin-1A (Homo sapiens) (O14656 whole entry, looked up): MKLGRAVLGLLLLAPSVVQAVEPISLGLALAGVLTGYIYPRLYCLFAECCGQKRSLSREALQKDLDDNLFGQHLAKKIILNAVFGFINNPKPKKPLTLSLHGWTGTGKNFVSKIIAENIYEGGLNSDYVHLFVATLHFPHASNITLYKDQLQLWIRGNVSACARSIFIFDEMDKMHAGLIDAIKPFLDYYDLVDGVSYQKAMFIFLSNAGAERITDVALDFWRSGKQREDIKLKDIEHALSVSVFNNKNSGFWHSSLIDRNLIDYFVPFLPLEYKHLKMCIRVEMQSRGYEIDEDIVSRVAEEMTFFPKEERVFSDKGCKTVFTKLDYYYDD

On to `CC(C)(C)N1C(=O)[C@H]2[C@H]3[C@H](O)[C@H](O)CC(=NO[C@@H]4O[C@H](CO)[C@@H](O)[C@H](O)[C@H]4O)[C@@H]3CC[C@H]2C1=O`, for which the composite z-score was 0.324 in [1]; -0.223 in test [6]; 0.0051 in [7]; 0.217 in test [8]; 0.254 in test [9]; 1.53 in test [10]. Besides, the composite z-score in test [12] is -0.147. Also, the z-score in test [2] was -2.45 (inactive); in test [3] it was 0.0108 (inactive); in test [4], 0.518 (inactive); in [5], 0.217 (inactive); in test [11], 0.383 (inactive); in test [13], 1.13 (inactive). The z-score in test [14] was 0.0656 (inactive); in test [15], -0.689 (inactive); in test [16] it was 0.106 (inactive); in [17], -0.345; in test [18], 1.01 (inactive); in [19], -0.022 (inactive). In addition, in test [20], the z-score is -2.07.

Turning to `C#CCCCON=C1C[C@@H](O)[C@@H](O)[C@@H]2[C@@H]3C(=O)N(CCC(=O)OCC)C(=O)[C@@H]3CC[C@@H]12`, the composite z-score in test [1] is 0.109; in test [6] it was 0.842; in [7], 0.027; in [8], -0.343; in test [9] it was 0.612; in test [10], -0.948. This molecule came in with a composite z-score in test [12] of 0.309. Moreover, the z-score is 0.402 (inactive) in test [2]; -0.262 (inactive) in test [3]; 1.15 (inactive) in test [4]; -0.0962 (inactive) in test [5]; 0.425 (inactive) in [11]; 16.5 (active) in test [13]. The z-score was 1.47 (inactive) in test [14]; 0.146 (inactive) in test [15]; 0.404 (inactive) in test [16]; 0.194 in test [17]; -9.69 (active) in [18]; 0.556 (inactive) in [19]. Moreover, the z-score in [20] was 0.618.

For `COC(=O)CC=C[C@@H](C)[C@@H](C=NO[C@H](C)c1cn([C@@H]2COC[C@H]2O)nn1)OC`, the composite z-score in test [1] is 0.0282; in [6] it was 0.521; in test [7], -0.159; in test [8], 0.73; in test [9], 0.863; in test [10], 0.76. Also, the composite z-score in [12] is -0.0003. Also, the z-score in [2] is 0.324 (inactive); in [3], -1.66 (inactive); in [4], 0.518 (inactive); in [5], -0.0094 (inactive); in test [11] it was 0.319 (inactive); in test [13] it was 0.813 (inactive). Moreover, the z-score in test [14] is 0.499 (inactive); in [15], 0.5 (inactive); in test [16] it was 0.415 (inactive); in [17], 0.502; in test [18] it was -0.0191 (inactive); in test [19] it was 0.488 (inactive). The z-score in test [20] is -0.0693.

For `CO[C@@H]1COC(=O)CC=C[C@@H](C)[C@@H]2C=C[C@@H](O)[C@@H](COC(=O)CC=C[C@H]1C)O2`, the composite z-score is -0.141 in test [1]; -0.0469 in test [6]; -0.21 in test [7]; 0.666 in test [8]; 0.244 in test [9]; 2.18 in test [10]. Further, the composite z-score in test [12] was -0.012. Further, the z-score in [2] was -0.972 (inactive); in test [3], -0.492 (inactive); in test [4], 0.343 (inactive); in [5] it was 0.427 (inactive); in test [11], 0.301 (inactive); in [13], 0.118 (inactive). Besides, the z-score in test [14] was -1.35 (inactive); in test [15], -1.66 (inactive); in [16], -1.73 (inactive); in test [17] it was 0.805; in test [18], -0.0926 (inactive); in test [19], 0.492 (inactive). In addition, the z-score in test [20] was 0.957.

For the molecule `CC(C)=CCCC(C)=CCON=C1[C@H]2CCn3c(=O)n(C)c(=O)n3[C@H]2[C@H](O)[C@@H]2O[C@H]12`, the composite z-score in test [1] is 0.287; in test [6], 0.203; in [7], -0.12; in test [8], 1.15; in [9] it was 0.898; in test [10] it was 1.98. This molecule came in with a composite z-score in test [12] of -0.115. The z-score in test [2] was 0.583 (inactive); in [3], 1.13 (inactive); in [4], 0.519 (inactive); in [5] it was -0.0697 (inactive); in test [11], 0.459 (inactive); in test [13], 0.306 (inactive). For the same molecule, the z-score in test [14] was 0.197 (inactive); in test [15] it was 0.0128 (inactive); in test [16], 0.0078 (inactive); in test [17] it was -0.48; in [18], -2.6 (inactive); in [19], 0.0699 (inactive). Moreover, in [20], the z-score was determined as 0.43.
